High-throughput results (PubChem)
The list is not random: actives were taken first. Their share in the collection is about 4.7%.
Efflux pump inh – inhibitors of Candida efflux pumps in yeast, primary screen, S. cerevisiae, Nile Red, multiplex; S. cerevisiae Candida pump triplex; inhibition, % at 10 µM; actives 0.44% (n = 330,000); AID 485275, 2010;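 active = plate passing quality check with inhibition over a set limit, or well fluorescence over plate mean plus 4 SD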;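 also: Nile Red retained in pooled yeast measured as flow cytometry median fluorescence; higher means more Nile Red kept so more efflux inhibition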
eIF4H FP inh – human eIF4H binding inhibitors, primary screen, translation initiation inhibitor project, biochemical, uHTS, fluorescence polarization; Eukaryotic translation initiation factor 4H (Homo sapiens), Q15056; eIF4H fluorescence polarization binding assay; inhibition, % at 35 µM; actives 0.94% (n = 290,000);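 also: calls also rest on retests at 20 µM and on dose response follow-up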
ALR H2O2 inh – inhibitors of human ALR sulfhydryl oxidase, primary screen, biochemical, H2O2 detection, HRP-luminol luminescence, single point. FAD-linked sulfhydryl oxidase ALR (Homo sapiens), P55789. purified ALR, DTT oxidation. inhibition, % (concentration not given with the values). actives 3.8% (n = 290,000). AID 485317, 2010;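 active = mean replicate inhibition above about 79%, with every replicate also reaching it, limit read from the data; inconclusive = only one of the two criteria met; inactive = mean below limit and not every replicate reaching it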
SUMO HTRF inh – inhibitors of in vitro SUMOylation cascade, primary screen, biochemical, HTRF, uHTS. SUMO-conjugating enzyme UBC9 (Homo sapiens), P63279. HTRF SUMOylation assay, SAE1/SAE2 + UBC9. inhibition, % at 35 µM. actives 0.36% (n = 290,000). AID 2006, 2009; in the data active = inhibition above about 50%, passing the limit was not always enough; inconclusive = no clear call, values can overlap the other calls
Target sequence (P63279 whole entry, looked up): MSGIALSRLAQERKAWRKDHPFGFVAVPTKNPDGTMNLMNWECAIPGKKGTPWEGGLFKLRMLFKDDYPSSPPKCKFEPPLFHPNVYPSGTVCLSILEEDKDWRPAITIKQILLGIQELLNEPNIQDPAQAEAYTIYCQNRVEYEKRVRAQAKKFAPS
PABP polyA inh – PABP poly(A) RNA binding inhibitors, primary screen, biochemical, fluorescence polarization, uHTS; actives 1% (n = 290,000); inhibition, % at 35 µM; Polyadenylate-binding protein 1 (Homo sapiens), P11940;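 also: calls also rest on retests at 20 µM and on dose response follow-up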
Target sequence (P11940 whole entry, looked up): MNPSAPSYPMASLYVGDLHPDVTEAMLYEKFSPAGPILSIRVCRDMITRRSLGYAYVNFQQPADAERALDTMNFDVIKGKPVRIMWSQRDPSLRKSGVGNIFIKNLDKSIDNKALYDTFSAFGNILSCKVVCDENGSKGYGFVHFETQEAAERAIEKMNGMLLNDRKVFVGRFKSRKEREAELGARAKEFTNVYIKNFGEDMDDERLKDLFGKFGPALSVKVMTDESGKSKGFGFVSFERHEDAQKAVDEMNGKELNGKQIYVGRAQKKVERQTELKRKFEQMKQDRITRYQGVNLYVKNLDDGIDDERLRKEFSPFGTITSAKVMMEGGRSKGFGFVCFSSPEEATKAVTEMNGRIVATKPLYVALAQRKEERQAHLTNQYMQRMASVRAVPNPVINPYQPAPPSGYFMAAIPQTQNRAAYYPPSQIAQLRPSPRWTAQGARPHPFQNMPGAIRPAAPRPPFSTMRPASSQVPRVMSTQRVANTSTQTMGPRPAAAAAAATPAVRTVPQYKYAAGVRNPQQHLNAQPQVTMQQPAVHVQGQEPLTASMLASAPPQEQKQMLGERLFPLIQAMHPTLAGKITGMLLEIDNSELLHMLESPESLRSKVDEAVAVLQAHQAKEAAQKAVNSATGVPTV
PABP1 MLLE inh – inhibitors of PABP1 MLLE–PAM2 peptide binding, primary screen, biochemical, fluorescence polarization, FITC-PAM2, GST-MLLE. Polyadenylate-binding protein 1 (Homo sapiens), P11940. inhibition, % at 20 µM. actives 0.36% (n = 360,000); in the data active = inhibition above about 35%, passing the limit was not always enough
Yeast cmpd fluor – flagged as fluorescent in efflux inhibitor counter-screen; shares compounds with Efflux pump inh; S. cerevisiae AD/pABC3, compound fluorescence, flow cytometry; fluorescence ratio to DMSO, % at 10 µM; actives 4% (n = 1,700); AID 588517;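 active = fluorescence ratio to DMSO above its plate's cutoff, the plate mean ratio plus 5 SD, cut at about 210% in these data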;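 also: unstained yeast with no Nile Red so the signal is compound autofluorescence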
Mdr1 pump inh – inhibitors of Candida albicans Mdr1 efflux, confirmation, flow cytometry, singleplex, Cherry Pick1 set. shares compounds with Efflux pump inh. S. cerevisiae AD/CaMDR1, Nile Red efflux. inhibition, % at 10 µM. actives 1% (n = 1,700). AID 588518, 2011; in the data active = inhibition above about 26%;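 also: higher means more Nile Red retained so more efflux inhibition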
CaCdr2 efflux inh – inhibitors of Candida albicans Cdr2 efflux pump, confirmation, S. cerevisiae AD/CaCDR2, flow cytometry, cherry pick 1, singleplex | shares compounds with Efflux pump inh | Nile Red retention | Nile Red retention ratio vs DMSO, % at 10 µM | actives 4% (n = 1,700) | AID 588520, 2011; in the data active = Nile Red retention ratio vs DMSO above about 190%;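 also: higher ratio means more blocking of Cdr2 efflux of the dye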
CaCdr1 efflux inh – inhibitors of Candida albicans Cdr1 efflux pump, confirmation, S. cerevisiae AD/CaCDR1, flow cytometry, cherry pick 1, singleplex | shares compounds with Efflux pump inh | Nile Red efflux | inhibition, % at 10 µM | actives 1% (n = 1,700);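 active = inhibition above the screen-wide mean plus twice its standard deviation, cut at about 32% in these data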
Each line names hits and unclear results; the compound was inactive in the other large screens (follow-up assays come after a bar, where shown). Unless noted, no rule for the calls is given here.

O=C(COc1ccc(Cl)cc1Cl)NN1C(=O)/C(=C\c2ccc(Cl)cc2)SC1=S	none | Yeast cmpd fluor inactive | Mdr1 pump inh inactive | CaCdr2 efflux inh inactive | CaCdr1 efflux inh inactive
O=C(CSC1=Nc2ccccc2C2=NC(CC(=O)N3CCN(c4ccccc4)CC3)C(=O)N12)NCC1CCCO1 (stereo not given)	Efflux pump inh 0.8 | Yeast cmpd fluor inactive | Mdr1 pump inh inactive | CaCdr2 efflux inh inactive | CaCdr1 efflux inh inactive
Cc1ccnc(NS(=O)(=O)c2ccc(NC(=O)c3ccc(S(=O)(=O)N4CCCC4)cc3)cc2)n1	none
CC(=O)N1CCN(c2ccc(NCc3ccc4c(c3)OCO4)cc2)CC1	none (no result: ALR H2O2 inh)
CC(C)CC1NC(=O)c2cc(Cl)ccc2-n2c1nc1ccc(F)cc1c2=O (stereo not given)	none (no result: eIF4H FP inh, SUMO HTRF inh, PABP polyA inh, PABP1 MLLE inh)
CCCC(=O)Nc1ccc(C(=O)NCc2ccccn2)cc1	none
CCOc1ccc(-c2cc(C(=O)NCCCN3CCCC3)c3ccccc3n2)cc1	none (no result: eIF4H FP inh, SUMO HTRF inh, PABP polyA inh)
CN1CCN(C2=CC3=CC(=C(C#N)C#N)CCC3CC2)CC1 (stereo not given)	eIF4H FP inh inconclusive (no result: Efflux pump inh, ALR H2O2 inh) | Yeast cmpd fluor inactive | Mdr1 pump inh inactive | CaCdr2 efflux inh 243 | CaCdr1 efflux inh inactive
CCCOc1ccc(-c2c(C(=O)N/N=C/c3ccccc3)nnn2-c2nonc2N)cc1	none | Yeast cmpd fluor inactive | Mdr1 pump inh inactive | CaCdr2 efflux inh inactive | CaCdr1 efflux inh inactive
O=C(NCCCN1CCOCC1)c1cccc(S(=O)(=O)N2CCOCC2)c1	Efflux pump inh 106 (no result: eIF4H FP inh, ALR H2O2 inh, SUMO HTRF inh, PABP polyA inh) | Yeast cmpd fluor inactive | Mdr1 pump inh inactive | CaCdr2 efflux inh inactive | CaCdr1 efflux inh inactive
COc1ccc(/C=C/C(=O)Nc2cccnc2Cl)cc1	none
COC1=CC(=Cc2c(N)n3nc(CC(=O)N4CCCCC4)sc3nc2=O)C=C(OC)C1=O	eIF4H FP inh inconclusive, PABP polyA inh inconclusive
COc1ccccc1NC(=O)N(C)C[C@@H]1OCc2cnnn2CCCC(=O)N([C@@H](C)CO)C[C@H]1C	none (no result: Efflux pump inh, eIF4H FP inh, ALR H2O2 inh, SUMO HTRF inh, PABP polyA inh)
Cc1ccc(OC(=O)COc2ccccc2)c(-n2nc3ccccc3n2)c1	none
COCC(=O)Nc1ccc(N(C)C)cc1	none (no result: ALR H2O2 inh)
COc1ncccc1C(=O)NC1CCCc2c1cnn2-c1cc(C)cc(C)c1 (stereo not given)	none | Yeast cmpd fluor inactive | Mdr1 pump inh inactive | CaCdr2 efflux inh inactive | CaCdr1 efflux inh inactive
CCCN(C)C[C@H]1OCc2cnnn2CCCC(=O)N([C@H](C)CO)C[C@@H]1C	none (no result: Efflux pump inh, eIF4H FP inh, ALR H2O2 inh, SUMO HTRF inh, PABP polyA inh)
Cc1ccc(N2C(=O)CC(Sc3cccs3)C2=O)cc1 (stereo not given)	none
Cn1cc(Br)c(C(=O)NC2C3CC4CC(C3)CC2C4)n1 (stereo not given)	none
C[C@@]12C(=O)Nc3cc(F)c(F)cc3C(=O)N1[C@H]1c3cc(Cl)ccc3OC[C@@H]1[C@@H]2c1ccccc1	none (no result: eIF4H FP inh, SUMO HTRF inh, PABP polyA inh) | Yeast cmpd fluor inactive | Mdr1 pump inh inactive | CaCdr2 efflux inh inactive | CaCdr1 efflux inh inactive
N#Cc1ncc(-c2ccc3c(c2)OCCOCCOCCOCCO3)nc1C#N	Efflux pump inh 9.6 | Yeast cmpd fluor inactive | Mdr1 pump inh inactive | CaCdr2 efflux inh inactive | CaCdr1 efflux inh inactive
CC1CC(C)CN(CCCNC(=O)CN2C(=O)CSc3ccc(S(=O)(=O)N4CCCCC4)cc32)C1 (stereo not given)	Efflux pump inh 0.6 (no result: eIF4H FP inh, SUMO HTRF inh, PABP polyA inh) | Yeast cmpd fluor inactive | Mdr1 pump inh inactive | CaCdr2 efflux inh inactive | CaCdr1 efflux inh inactive
COc1cc(/C=N/Nc2nc3c(c(=O)n(C)c(=O)n3C)n2Cc2ccccc2)ccc1OC(=O)c1ccco1	none
N#CC(C#N)=C1C=C2C=C(N3CCOCC3)CCC2CC1 (stereo not given)	eIF4H FP inh inconclusive (no result: Efflux pump inh, ALR H2O2 inh) | Yeast cmpd fluor inactive | Mdr1 pump inh inactive | CaCdr2 efflux inh 206 | CaCdr1 efflux inh inactive
Cc1cnn(CCC(=O)NNC(=S)Nc2cccc(Cl)c2)c1	none
COc1ccc(C(=O)Nc2ccccc2C(=O)NCc2cccnc2)cc1	none
CCc1ccc(N=C2NC(=O)/C(=C/c3cc(OC)c(O)c(OC)c3)S2)cc1	Efflux pump inh 0.5 | Yeast cmpd fluor inactive | Mdr1 pump inh inactive | CaCdr2 efflux inh inactive | CaCdr1 efflux inh inactive
Cc1nnc(SCc2cc(=O)[nH]c(Nc3nc(C)c4cc(C)c(C)cc4n3)n2)s1	Efflux pump inh 1.6 | Yeast cmpd fluor inactive | Mdr1 pump inh inactive | CaCdr2 efflux inh inactive | CaCdr1 efflux inh inactive
COc1ccccc1NC(=O)c1ccccc1NC(=O)c1cc(Cl)ccc1NC(=O)c1ccco1	Efflux pump inh 0.5 | Yeast cmpd fluor inactive | Mdr1 pump inh inactive | CaCdr2 efflux inh inactive | CaCdr1 efflux inh inactive
Nc1nonc1-n1nnc(C(=O)N/N=C/c2c(Cl)cccc2Cl)c1CSC1=NCCS1	none | Yeast cmpd fluor inactive | Mdr1 pump inh inactive | CaCdr2 efflux inh inactive | CaCdr1 efflux inh inactive
C[C@@H]1CN([C@@H](C)CO)C(=O)c2cc(Br)cnc2O[C@H]1CN(C)C(=O)Nc1ccc(F)cc1	none (no result: Efflux pump inh, eIF4H FP inh, ALR H2O2 inh, SUMO HTRF inh, PABP polyA inh)
O=C(NC1CCCc2c1cnn2-c1ccccc1F)c1ccccn1 (stereo not given)	none | Yeast cmpd fluor inactive | Mdr1 pump inh inactive | CaCdr2 efflux inh inactive | CaCdr1 efflux inh inactive
O=C(Nc1ccc(N2CCOCC2)cc1N1CCOCC1)c1ccc(Br)cc1	none
COc1ccc(CCC2(C)NC(=O)N(C(C)C(=O)N3c4ccccc4CC3C)C2=O)cc1 (stereo not given)	none (no result: eIF4H FP inh, SUMO HTRF inh, PABP polyA inh)
COc1ccc(-c2nc(NC(=O)c3nc4nccc(C)n4n3)sc2C)cc1	Efflux pump inh 1.0 (no result: ALR H2O2 inh) | Yeast cmpd fluor inactive | Mdr1 pump inh inactive | CaCdr2 efflux inh inactive | CaCdr1 efflux inh inactive
O=C(CC(Sc1ccc(Br)cc1)C(=O)O)c1ccc(Br)cc1 (stereo not given)	none (no result: ALR H2O2 inh, PABP1 MLLE inh)
c1ccc2nc3c(nc2c1)OCC1CCCCN31 (stereo not given)	Efflux pump inh 0.8 | Yeast cmpd fluor inactive | Mdr1 pump inh inactive | CaCdr2 efflux inh inactive | CaCdr1 efflux inh inactive
COc1cc(/C=C2\SC(=Nc3ccccc3OC)NC2=O)ccc1O	Efflux pump inh 0.6, ALR H2O2 inh 99 | Yeast cmpd fluor inactive | Mdr1 pump inh inactive | CaCdr2 efflux inh inactive | CaCdr1 efflux inh inactive
